From PubChem BioAssay (NCI) come the findings set out here.

Among the test systems are MOLT-4 leukemia; SR leukemia; RPMI-8226 leukemia; OVCAR-8 ovarian; OVCAR-5 ovarian; OVCAR-4 ovarian; SK-OV-3 ovarian; IGROV1 ovarian; OVCAR-3 ovarian; HS 578T breast; NCI/ADR-RES ovarian; T-47D breast; BT-549 breast; MDA-MB-435 melanoma; SW-620 colon; MCF7 breast; HCT-116 colon; HCC-2998 colon; KM12 colon.
Holding throughout (test): NCI-60 one-dose screen, 48 h (100 = growth as untreated, 0 = no growth, -100 = all killed)
Details in all cases: 10 µM unless noted

Several values for one entry are separate records, joined by “and”; a condition that tells them apart may be missing. Equal values may be shown once. The panel holds about 83,000 compounds, 20% with a hit somewhere; the sample as a whole holds those more often.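 Step 1: grow cells in 96-well plates. Step 2: add test compound at a single concentration. Step 3: incubate 48 h. Step 4: record percent growth.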 Activity calls are given as the source filed them. The calls were made as follows: active = growth percent below 10; inactive = the rest.

As for `CN1CCc2cc3c(cc2C1O)OCO3` (configuration not stated), the growth with MOLT-4 leukemia is 111% (inactive); with SR leukemia it was 101% (inactive); with RPMI-8226 leukemia it was 94.4% (inactive); in the test on OVCAR-8 ovarian it was 102% (inactive) and 109% (inactive); in the test with OVCAR-5 ovarian, 94.6% (inactive) and 94.1% (inactive); with OVCAR-4 ovarian, 108% (inactive). Besides, the growth with SK-OV-3 ovarian is 97.9% (inactive) and 105% (inactive); with IGROV1 ovarian, 117% (inactive) and 108% (inactive); with OVCAR-3 ovarian, 17.1% (inactive) and 105% (inactive); with HS 578T breast, 55.3% (inactive) and 103% (inactive); in the test on NCI/ADR-RES ovarian, 95.9% (inactive) and 107% (inactive); with T-47D breast it was 69.3% (inactive) and 102% (inactive). Also, the growth in the test with BT-549 breast is -78.9% (active) and 100% (inactive); in the test with MDA-MB-435 melanoma it was 37.8% (inactive) and 102% (inactive); in the test on SW-620 colon, 96.1% (inactive) and 100% (inactive); in the test with MCF7 breast it was 79.5% (inactive) and 94.6% (inactive); in the test with HCT-116 colon, 104% (inactive) and 101% (inactive); with HCC-2998 colon it was 102% (inactive) and 108% (inactive). The growth in the test with KM12 colon is 57.8% (inactive) and 103% (inactive).
With `CC/C(=C(\c1ccc(OCCN2CCOCC2)cc1)c1ccc(OC(=O)Cc2ccccc2)cc1)c1ccc(Cl)cc1`, the growth in the test with MOLT-4 leukemia was 96.7% (inactive); with SR leukemia, 95.6% (inactive); in the test with RPMI-8226 leukemia, 98.8% (inactive); in the test with OVCAR-8 ovarian, 107% (inactive); with OVCAR-5 ovarian, 104% (inactive); in the test with OVCAR-4 ovarian, 120% (inactive). Besides, the growth with SK-OV-3 ovarian is 111% (inactive); in the test on IGROV1 ovarian, 106% (inactive); with OVCAR-3 ovarian it was 102% (inactive); with HS 578T breast it was 96.6% (inactive); in the test on NCI/ADR-RES ovarian it was 105% (inactive); in the test on T-47D breast, 63.5% (inactive). Also, the growth is 104% (inactive) in the test with BT-549 breast; 107% (inactive) with MDA-MB-435 melanoma; 99.9% (inactive) with SW-620 colon; 75.8% (inactive) in the test with MCF7 breast; 97.3% (inactive) with HCT-116 colon; 106% (inactive) in the test with HCC-2998 colon. In the test with KM12 colon, the growth was 101% (inactive).
As for `N#CCC(=O)c1ccccc1`, the growth with MOLT-4 leukemia was 95.2% (inactive); in the test on SR leukemia, 107% (inactive); in the test with RPMI-8226 leukemia it was 108% (inactive); in the test with OVCAR-8 ovarian, 96.5% (inactive); with OVCAR-5 ovarian it was 105% (inactive); in the test with OVCAR-4 ovarian it was 109% (inactive). In addition, the growth in the test with SK-OV-3 ovarian is 105% (inactive); in the test on IGROV1 ovarian it was 104% (inactive); with OVCAR-3 ovarian it was 102% (inactive); in the test on HS 578T breast it was 107% (inactive); in the test on NCI/ADR-RES ovarian it was 104% (inactive); in the test with T-47D breast, 99.4% (inactive). In addition, the growth in the test with BT-549 breast was 116% (inactive); with MDA-MB-435 melanoma it was 101% (inactive); in the test on SW-620 colon, 97.6% (inactive); in the test with MCF7 breast, 92.6% (inactive); with HCT-116 colon, 107% (inactive); in the test with HCC-2998 colon, 71.2% (inactive). Further, the growth in the test on KM12 colon was 90.8% (inactive).
On to `COC(=O)[C@@H](C)C[C@H](Cc1ccccc1)NC(=O)c1cccc([C@@H](C[C@H](C(C)C)N(C)C(=O)[C@@H](NC(=O)[C@H]2CCCCN2C)C2CC2)OC(C)=O)n1`, for which the growth in the test with MOLT-4 leukemia is 14.6% (inactive); with SR leukemia, 14.5% (inactive); with RPMI-8226 leukemia, 25.4% (inactive); in the test with OVCAR-8 ovarian, 14.4% (inactive); in the test with OVCAR-5 ovarian, 38.2% (inactive); in the test with OVCAR-4 ovarian, 52% (inactive). Moreover, the growth is 1.39% (active) with SK-OV-3 ovarian; 23.3% (inactive) with IGROV1 ovarian; -47.5% (active) in the test on OVCAR-3 ovarian; 27% (inactive) with HS 578T breast; 16.4% (inactive) in the test on NCI/ADR-RES ovarian; 63.1% (inactive) with T-47D breast. For the same molecule, the growth is -17.1% (active) in the test with BT-549 breast; -25.4% (active) in the test with MDA-MB-435 melanoma; 23% (inactive) in the test with SW-620 colon; 14% (inactive) in the test on MCF7 breast; 1.92% (active) in the test on HCT-116 colon; 13% (inactive) in the test on HCC-2998 colon. For the same molecule, the growth in the test with KM12 colon was -1.96% (active).
As to `CC[C@@H](C)C(=O)O[C@H]1[C@H](O)[C@H]2[C@@H](CN3C[C@@H](C)CC[C@H]3[C@@]2(C)O)[C@@H]2C[C@]34O[C@]5(O)[C@@H](OC(=O)[C@@](C)(O)CC)CC[C@@]3(C)[C@@H]5[C@@H](OC(C)=O)[C@@H](OC(C)=O)[C@H]4[C@@]21O`, the growth in the test on MOLT-4 leukemia is 87.3% (inactive); in the test on SR leukemia, 100% (inactive); with RPMI-8226 leukemia, 94.1% (inactive); with OVCAR-8 ovarian it was 94.2% (inactive); in the test with OVCAR-5 ovarian, 103% (inactive); with OVCAR-4 ovarian, 95.1% (inactive). For the same molecule, the growth was 93.9% (inactive) in the test with SK-OV-3 ovarian; 106% (inactive) with IGROV1 ovarian; 106% (inactive) in the test with OVCAR-3 ovarian; 97.3% (inactive) in the test with HS 578T breast; 104% (inactive) with NCI/ADR-RES ovarian; 97.3% (inactive) in the test with T-47D breast. Moreover, the growth in the test with BT-549 breast was 99.7% (inactive); with MDA-MB-435 melanoma, 115% (inactive); in the test on SW-620 colon, 95.2% (inactive); with MCF7 breast, 98.4% (inactive); in the test on HCT-116 colon, 98.1% (inactive); in the test on HCC-2998 colon it was 87.9% (inactive). For the same molecule, the growth in the test with KM12 colon is 100% (inactive).
Turning to `CCCn1cc2c3c(cccc31)[C@H]1C[C@@H](C)CN(C)[C@@H]1C2`, the growth was 77.6% (inactive) in the test on MOLT-4 leukemia; 71.4% (inactive) in the test on SR leukemia; 48.4% (inactive) with RPMI-8226 leukemia; 89.1% (inactive) with OVCAR-8 ovarian; 84.4% (inactive) in the test with OVCAR-5 ovarian; 80.6% (inactive) in the test with OVCAR-4 ovarian. The growth in the test on SK-OV-3 ovarian is 87.9% (inactive); in the test with IGROV1 ovarian, 35.1% (inactive); in the test on OVCAR-3 ovarian, 84.4% (inactive); in the test on HS 578T breast, 83.6% (inactive); with NCI/ADR-RES ovarian, 78.8% (inactive); in the test with T-47D breast, 72.6% (inactive). Further, the growth in the test on BT-549 breast is 89% (inactive); in the test with MDA-MB-435 melanoma, 112% (inactive); in the test with SW-620 colon, 90.1% (inactive); in the test with MCF7 breast, 85% (inactive); with HCT-116 colon, 53% (inactive); with HCC-2998 colon it was 95.7% (inactive). Further, in the test on KM12 colon, the growth is 97.6% (inactive).
As to `Cc1cc2c(cc1-c1ccnc(/C=C/C(=O)O)c1)C(C)(C)CCC2(C)C`, the growth in the test with MOLT-4 leukemia is 91.9% (inactive); in the test with SR leukemia, 77.9% (inactive); with RPMI-8226 leukemia it was 41.4% (inactive); in the test with OVCAR-8 ovarian, 79% (inactive); in the test on OVCAR-5 ovarian, 100% (inactive); in the test with OVCAR-4 ovarian, 104% (inactive). The growth in the test with SK-OV-3 ovarian was 98.1% (inactive); with IGROV1 ovarian, 100% (inactive); in the test on OVCAR-3 ovarian it was 82.8% (inactive); with HS 578T breast it was 59.6% (inactive); in the test on NCI/ADR-RES ovarian it was 87.8% (inactive); in the test on T-47D breast, 92.4% (inactive). Further, the growth with BT-549 breast was 64.5% (inactive); in the test on MDA-MB-435 melanoma it was 92.5% (inactive); with SW-620 colon it was 95.9% (inactive); in the test with MCF7 breast it was 56% (inactive); with HCT-116 colon it was 75.1% (inactive); in the test on HCC-2998 colon it was 103% (inactive). In the test on KM12 colon, the growth is 86.3% (inactive).
For `Cc1cc[n+](CCc2ccccc2)cc1`, the growth with MOLT-4 leukemia was 90.4% (inactive) and 101% (inactive); in the test on SR leukemia, 101% (inactive); with RPMI-8226 leukemia it was 115% (inactive); in the test on OVCAR-8 ovarian it was 95.7% (inactive) and 99.1% (inactive); with OVCAR-5 ovarian it was 88.3% (inactive) and 116% (inactive); with OVCAR-4 ovarian it was 90.3% (inactive) and 104% (inactive). The growth with SK-OV-3 ovarian was 116% (inactive) and 115% (inactive); in the test on IGROV1 ovarian, 94.7% (inactive) and 82.5% (inactive); in the test on OVCAR-3 ovarian it was 104% (inactive) and 118% (inactive); in the test on HS 578T breast it was 105% (inactive); in the test on NCI/ADR-RES ovarian, 91.2% (inactive) and 111% (inactive); in the test on T-47D breast, 95.4% (inactive) and 101% (inactive). For the same molecule, the growth was 104% (inactive) and 107% (inactive) with BT-549 breast; 102% (inactive) and 104% (inactive) in the test on MDA-MB-435 melanoma; 101% (inactive) and 117% (inactive) with SW-620 colon; 101% (inactive) and 104% (inactive) in the test with MCF7 breast; 91.2% (inactive) and 103% (inactive) in the test with HCT-116 colon; 85.8% (inactive) and 102% (inactive) in the test with HCC-2998 colon. For the same molecule, the growth in the test with KM12 colon is 105% (inactive) and 107% (inactive).
